Test results as given in article PMC11006913.
Where a chain is given by its changes, count along the chain named.

Legend:
Experiment in all cases: PBM; 200 nM protein, PBS
Settings in all cases: dsDNA, one strand shown
SIX6 [1] = target: T1, SIX6 (Homo sapiens, UniProt O95475 114-200, L167I)
T1 sequence: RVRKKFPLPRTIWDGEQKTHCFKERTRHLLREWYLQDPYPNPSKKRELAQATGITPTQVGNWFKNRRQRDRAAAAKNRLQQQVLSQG

SIX6 [2] = target: T2, SIX6 (Homo sapiens, UniProt O95475 114-200, L143V)
T2 sequence: T1 sequence with L30V, I54L

SIX6 [3] = target: T3, SIX6 (Homo sapiens, UniProt O95475 114-200, H141N)
T3 sequence: T1 sequence with H28N, I54L

SIX6 [4] = target: T4, SIX6 (Homo sapiens, UniProt O95475 114-200, T165P)
T4 sequence: T1 sequence with T52P, I54L

SIX6 [5] = target: T5, SIX6 (Homo sapiens, UniProt O95475 114-200, L167M)
T5 sequence: T1 sequence with I54M

SIX6 [6] = target: T6, SIX6 (Homo sapiens, UniProt O95475 114-200, L143M)
T6 sequence: T1 sequence with L30M, I54L

SIX6 [7] = target: T7, SIX6 (Homo sapiens, UniProt O95475 114-200, L143I)
T7 sequence: T1 sequence with L30I, I54L

SIX6 [8] = target: T8, SIX6 (Homo sapiens, UniProt O95475 114-200, T165G)
T8 sequence: T1 sequence with T52G, I54L

SIX6 [9] = target: T9, SIX6 (Homo sapiens, UniProt O95475 114-200, T139Q)
T9 sequence: T1 sequence with T26Q, I54L

SIX6 [10] = target: T10, SIX6 (Homo sapiens, UniProt O95475 114-200, T165A)
T10 sequence: T1 sequence with T52A, I54L

SIX6 [11] = target: T11, SIX6 (Homo sapiens, UniProt O95475 114-200, L167V)
T11 sequence: T1 sequence with I54V

SIX6 [12] = target: T12, SIX6 (Homo sapiens, UniProt O95475 114-200)
T12 sequence: T1 sequence with I54L

SIX6 [13] = target: T13, SIX6 (Homo sapiens, UniProt O95475 114-200, T165I)
T13 sequence: T1 sequence with T52I, I54L

Row | Sequence | binding signal (SIX6 [1]) | binding signal (SIX6 [2]) | binding signal (SIX6 [3]) | binding signal (SIX6 [4]) | binding signal (SIX6 [5]) | binding signal (SIX6 [6]) | binding signal (SIX6 [7]) | binding signal (SIX6 [8]) | binding signal (SIX6 [9]) | binding signal (SIX6 [10]) | binding signal (SIX6 [11]) | binding signal (SIX6 [12]) | binding signal (SIX6 [13])
1 | ACATATCA | 11.3 upbm affinity estimate (log intensity, higher = more binding, comparable within an allelic series) | 10.4 upbm affinity estimate (log intensity, higher = more binding, comparable within an allelic series) | 11.3 upbm affinity estimate (log intensity, higher = more binding, comparable within an allelic series) | 9.99 upbm affinity estimate (log intensity, higher = more binding, comparable within an allelic series) | 10.7 upbm affinity estimate (log intensity, higher = more binding, comparable within an allelic series) | 11.1 upbm affinity estimate (log intensity, higher = more binding, comparable within an allelic series) | 10.4 upbm affinity estimate (log intensity, higher = more binding, comparable within an allelic series) | 11.3 upbm affinity estimate (log intensity, higher = more binding, comparable within an allelic series) | 11.3 upbm affinity estimate (log intensity, higher = more binding, comparable within an allelic series) | 11.2 upbm affinity estimate (log intensity, higher = more binding, comparable within an allelic series) | 11.1 upbm affinity estimate (log intensity, higher = more binding, comparable within an allelic series) | 11.1 upbm affinity estimate (log intensity, higher = more binding, comparable within an allelic series) | 11.1 upbm affinity estimate (log intensity, higher = more binding, comparable within an allelic series)
2 | AGATATCA | 11.4 upbm affinity estimate (log intensity, higher = more binding, comparable within an allelic series) | 10.5 upbm affinity estimate (log intensity, higher = more binding, comparable within an allelic series) | 11.4 upbm affinity estimate (log intensity, higher = more binding, comparable within an allelic series) | 10.1 upbm affinity estimate (log intensity, higher = more binding, comparable within an allelic series) | 10.8 upbm affinity estimate (log intensity, higher = more binding, comparable within an allelic series) | 11 upbm affinity estimate (log intensity, higher = more binding, comparable within an allelic series) | 10.4 upbm affinity estimate (log intensity, higher = more binding, comparable within an allelic series) | 11.2 upbm affinity estimate (log intensity, higher = more binding, comparable within an allelic series) | 11.1 upbm affinity estimate (log intensity, higher = more binding, comparable within an allelic series) | 11.2 upbm affinity estimate (log intensity, higher = more binding, comparable within an allelic series) | 11.2 upbm affinity estimate (log intensity, higher = more binding, comparable within an allelic series) | 11 upbm affinity estimate (log intensity, higher = more binding, comparable within an allelic series) | 11.1 upbm affinity estimate (log intensity, higher = more binding, comparable within an allelic series)
3 | AGCGGGCC | 9.04 upbm affinity estimate (log intensity, higher = more binding, comparable within an allelic series) | 8.92 upbm affinity estimate (log intensity, higher = more binding, comparable within an allelic series) | 8.88 upbm affinity estimate (log intensity, higher = more binding, comparable within an allelic series) | 8.96 upbm affinity estimate (log intensity, higher = more binding, comparable within an allelic series) | 8.96 upbm affinity estimate (log intensity, higher = more binding, comparable within an allelic series) | 8.83 upbm affinity estimate (log intensity, higher = more binding, comparable within an allelic series) | 8.88 upbm affinity estimate (log intensity, higher = more binding, comparable within an allelic series) | 8.84 upbm affinity estimate (log intensity, higher = more binding, comparable within an allelic series) | 9.03 upbm affinity estimate (log intensity, higher = more binding, comparable within an allelic series) | 8.98 upbm affinity estimate (log intensity, higher = more binding, comparable within an allelic series) | 8.99 upbm affinity estimate (log intensity, higher = more binding, comparable within an allelic series) | 8.89 upbm affinity estimate (log intensity, higher = more binding, comparable within an allelic series) | 8.98 upbm affinity estimate (log intensity, higher = more binding, comparable within an allelic series)
4 | ATATCCTA | 10.8 upbm affinity estimate (log intensity, higher = more binding, comparable within an allelic series) | 10.2 upbm affinity estimate (log intensity, higher = more binding, comparable within an allelic series) | 10.8 upbm affinity estimate (log intensity, higher = more binding, comparable within an allelic series) | 9.8 upbm affinity estimate (log intensity, higher = more binding, comparable within an allelic series) | 10.6 upbm affinity estimate (log intensity, higher = more binding, comparable within an allelic series) | 10.7 upbm affinity estimate (log intensity, higher = more binding, comparable within an allelic series) | 10.2 upbm affinity estimate (log intensity, higher = more binding, comparable within an allelic series) | 10.8 upbm affinity estimate (log intensity, higher = more binding, comparable within an allelic series) | 10.9 upbm affinity estimate (log intensity, higher = more binding, comparable within an allelic series) | 10.7 upbm affinity estimate (log intensity, higher = more binding, comparable within an allelic series) | 10.6 upbm affinity estimate (log intensity, higher = more binding, comparable within an allelic series) | 10.7 upbm affinity estimate (log intensity, higher = more binding, comparable within an allelic series) | 10.7 upbm affinity estimate (log intensity, higher = more binding, comparable within an allelic series)
5 | ACGATAGT | 10.4 upbm affinity estimate (log intensity, higher = more binding, comparable within an allelic series) | 10 upbm affinity estimate (log intensity, higher = more binding, comparable within an allelic series) | 10.4 upbm affinity estimate (log intensity, higher = more binding, comparable within an allelic series) | 9.75 upbm affinity estimate (log intensity, higher = more binding, comparable within an allelic series) | – | – | 10 upbm affinity estimate (log intensity, higher = more binding, comparable within an allelic series) | 10.5 upbm affinity estimate (log intensity, higher = more binding, comparable within an allelic series) | 10.6 upbm affinity estimate (log intensity, higher = more binding, comparable within an allelic series) | 10.4 upbm affinity estimate (log intensity, higher = more binding, comparable within an allelic series) | 10.3 upbm affinity estimate (log intensity, higher = more binding, comparable within an allelic series) | 10.4 upbm affinity estimate (log intensity, higher = more binding, comparable within an allelic series) | 10.3 upbm affinity estimate (log intensity, higher = more binding, comparable within an allelic series)
6 | CAGTGGCC | 8.99 upbm affinity estimate (log intensity, higher = more binding, comparable within an allelic series) | 8.9 upbm affinity estimate (log intensity, higher = more binding, comparable within an allelic series) | 8.99 upbm affinity estimate (log intensity, higher = more binding, comparable within an allelic series) | 9.04 upbm affinity estimate (log intensity, higher = more binding, comparable within an allelic series) | 8.93 upbm affinity estimate (log intensity, higher = more binding, comparable within an allelic series) | 8.95 upbm affinity estimate (log intensity, higher = more binding, comparable within an allelic series) | 8.95 upbm affinity estimate (log intensity, higher = more binding, comparable within an allelic series) | 9.02 upbm affinity estimate (log intensity, higher = more binding, comparable within an allelic series) | 8.99 upbm affinity estimate (log intensity, higher = more binding, comparable within an allelic series) | 8.94 upbm affinity estimate (log intensity, higher = more binding, comparable within an allelic series) | 9.05 upbm affinity estimate (log intensity, higher = more binding, comparable within an allelic series) | 8.95 upbm affinity estimate (log intensity, higher = more binding, comparable within an allelic series) | 8.94 upbm affinity estimate (log intensity, higher = more binding, comparable within an allelic series)
7 | TGATATCA | 11.6 upbm affinity estimate (log intensity, higher = more binding, comparable within an allelic series) | 10.5 upbm affinity estimate (log intensity, higher = more binding, comparable within an allelic series) | 11.6 upbm affinity estimate (log intensity, higher = more binding, comparable within an allelic series) | 9.86 upbm affinity estimate (log intensity, higher = more binding, comparable within an allelic series) | 11 upbm affinity estimate (log intensity, higher = more binding, comparable within an allelic series) | 11.4 upbm affinity estimate (log intensity, higher = more binding, comparable within an allelic series) | 10.5 upbm affinity estimate (log intensity, higher = more binding, comparable within an allelic series) | 11.6 upbm affinity estimate (log intensity, higher = more binding, comparable within an allelic series) | 11.6 upbm affinity estimate (log intensity, higher = more binding, comparable within an allelic series) | 11.6 upbm affinity estimate (log intensity, higher = more binding, comparable within an allelic series) | 11.6 upbm affinity estimate (log intensity, higher = more binding, comparable within an allelic series) | 11.3 upbm affinity estimate (log intensity, higher = more binding, comparable within an allelic series) | 11.4 upbm affinity estimate (log intensity, higher = more binding, comparable within an allelic series)
8 | ATGATACG | 11.2 upbm affinity estimate (log intensity, higher = more binding, comparable within an allelic series) | 10.3 upbm affinity estimate (log intensity, higher = more binding, comparable within an allelic series) | 11.2 upbm affinity estimate (log intensity, higher = more binding, comparable within an allelic series) | 9.78 upbm affinity estimate (log intensity, higher = more binding, comparable within an allelic series) | 10.6 upbm affinity estimate (log intensity, higher = more binding, comparable within an allelic series) | 11 upbm affinity estimate (log intensity, higher = more binding, comparable within an allelic series) | 10.4 upbm affinity estimate (log intensity, higher = more binding, comparable within an allelic series) | 11.3 upbm affinity estimate (log intensity, higher = more binding, comparable within an allelic series) | 11.2 upbm affinity estimate (log intensity, higher = more binding, comparable within an allelic series) | 11.1 upbm affinity estimate (log intensity, higher = more binding, comparable within an allelic series) | 11 upbm affinity estimate (log intensity, higher = more binding, comparable within an allelic series) | 11 upbm affinity estimate (log intensity, higher = more binding, comparable within an allelic series) | 10.9 upbm affinity estimate (log intensity, higher = more binding, comparable within an allelic series)
9 | ATGATACC | 11.6 upbm affinity estimate (log intensity, higher = more binding, comparable within an allelic series) | 10.5 upbm affinity estimate (log intensity, higher = more binding, comparable within an allelic series) | 11.6 upbm affinity estimate (log intensity, higher = more binding, comparable within an allelic series) | 9.82 upbm affinity estimate (log intensity, higher = more binding, comparable within an allelic series) | 11 upbm affinity estimate (log intensity, higher = more binding, comparable within an allelic series) | 11.3 upbm affinity estimate (log intensity, higher = more binding, comparable within an allelic series) | 10.6 upbm affinity estimate (log intensity, higher = more binding, comparable within an allelic series) | 11.7 upbm affinity estimate (log intensity, higher = more binding, comparable within an allelic series) | 11.5 upbm affinity estimate (log intensity, higher = more binding, comparable within an allelic series) | 11.6 upbm affinity estimate (log intensity, higher = more binding, comparable within an allelic series) | 11.4 upbm affinity estimate (log intensity, higher = more binding, comparable within an allelic series) | 11.4 upbm affinity estimate (log intensity, higher = more binding, comparable within an allelic series) | 11.3 upbm affinity estimate (log intensity, higher = more binding, comparable within an allelic series)
10 | GCTGTCCC | 8.84 upbm affinity estimate (log intensity, higher = more binding, comparable within an allelic series) | 8.8 upbm affinity estimate (log intensity, higher = more binding, comparable within an allelic series) | 8.82 upbm affinity estimate (log intensity, higher = more binding, comparable within an allelic series) | 9.07 upbm affinity estimate (log intensity, higher = more binding, comparable within an allelic series) | 8.79 upbm affinity estimate (log intensity, higher = more binding, comparable within an allelic series) | 8.89 upbm affinity estimate (log intensity, higher = more binding, comparable within an allelic series) | 8.88 upbm affinity estimate (log intensity, higher = more binding, comparable within an allelic series) | 8.98 upbm affinity estimate (log intensity, higher = more binding, comparable within an allelic series) | 9.06 upbm affinity estimate (log intensity, higher = more binding, comparable within an allelic series) | 8.87 upbm affinity estimate (log intensity, higher = more binding, comparable within an allelic series) | 9.03 upbm affinity estimate (log intensity, higher = more binding, comparable within an allelic series) | 8.86 upbm affinity estimate (log intensity, higher = more binding, comparable within an allelic series) | 8.9 upbm affinity estimate (log intensity, higher = more binding, comparable within an allelic series)
11 | GATATCCA | 11.1 upbm affinity estimate (log intensity, higher = more binding, comparable within an allelic series) | 10.3 upbm affinity estimate (log intensity, higher = more binding, comparable within an allelic series) | 11 upbm affinity estimate (log intensity, higher = more binding, comparable within an allelic series) | 9.81 upbm affinity estimate (log intensity, higher = more binding, comparable within an allelic series) | 10.7 upbm affinity estimate (log intensity, higher = more binding, comparable within an allelic series) | 10.9 upbm affinity estimate (log intensity, higher = more binding, comparable within an allelic series) | 10.3 upbm affinity estimate (log intensity, higher = more binding, comparable within an allelic series) | 11.1 upbm affinity estimate (log intensity, higher = more binding, comparable within an allelic series) | 11 upbm affinity estimate (log intensity, higher = more binding, comparable within an allelic series) | 11 upbm affinity estimate (log intensity, higher = more binding, comparable within an allelic series) | 10.9 upbm affinity estimate (log intensity, higher = more binding, comparable within an allelic series) | 10.9 upbm affinity estimate (log intensity, higher = more binding, comparable within an allelic series) | 10.8 upbm affinity estimate (log intensity, higher = more binding, comparable within an allelic series)
